Here are results for 97 compounds from PubChem BioAssay AID538 (PCMD, 2006).

Among all 62,000 compounds or so, about 100 (0.16%) were called active.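 Rule for the calls: active = inhibition above 20% in each of the two 10-compound mixture wells holding the compound; inactive = the rest.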 Many of the other results were omitted from the sample, so actives are more common in it than they were.

Complement C1s subcomponent (Homo sapiens), sequence (P09871 16-437 limits assumed): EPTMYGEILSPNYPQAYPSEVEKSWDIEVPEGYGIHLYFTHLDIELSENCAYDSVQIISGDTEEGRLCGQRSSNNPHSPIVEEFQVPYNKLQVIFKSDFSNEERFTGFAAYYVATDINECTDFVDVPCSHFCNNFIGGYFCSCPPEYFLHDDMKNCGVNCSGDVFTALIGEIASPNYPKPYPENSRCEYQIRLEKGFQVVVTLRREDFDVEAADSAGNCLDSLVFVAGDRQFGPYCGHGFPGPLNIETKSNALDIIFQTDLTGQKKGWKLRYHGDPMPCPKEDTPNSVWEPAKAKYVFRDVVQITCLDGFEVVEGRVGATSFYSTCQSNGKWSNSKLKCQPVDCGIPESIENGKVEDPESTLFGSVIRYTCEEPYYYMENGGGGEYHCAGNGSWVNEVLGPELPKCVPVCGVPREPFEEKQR
Complement C1s subcomponent (Homo sapiens), sequence (P09871 438-688 limits assumed): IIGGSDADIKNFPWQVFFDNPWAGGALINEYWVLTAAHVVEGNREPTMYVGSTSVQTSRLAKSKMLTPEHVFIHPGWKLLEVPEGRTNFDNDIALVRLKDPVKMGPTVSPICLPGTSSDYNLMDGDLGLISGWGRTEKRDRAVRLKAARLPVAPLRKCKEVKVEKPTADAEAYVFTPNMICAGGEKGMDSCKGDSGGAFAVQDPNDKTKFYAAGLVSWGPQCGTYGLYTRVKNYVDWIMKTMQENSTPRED

The assay addresses Complement C1s subcomponent (Homo sapiens) (UniProt P09871). Put plainly: human C1s inhibition by compound pools – biochemical, 10-compound mixtures, primary screen (AID 538).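 Note: 0% = enzyme wells lacking compound mixture and 100% = no-enzyme blank wells.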 The following applies: purified C1s, fluorogenic AMC substrate, pooled mixtures; screened at 5 µM (by protocol).
Take `COC(=O)C(C)n1cnc2c(nnn2-c2cccc(Cl)c2)c1=O` (configuration not stated): the mean inhibition % of two 10-compound mixtures (hits give high values) was -40.6% (inactive).
With `CCn1ncc(C2=NOC(C(=O)Nc3ccccc3C(=O)OC)C2)c1C` (configuration not stated), the mean inhibition % of two 10-compound mixtures (hits give high values) is 1.96% (inactive).
With `Cc1cc(NC(=O)COn2nnc3ccccc32)no1`, the mean inhibition % of two 10-compound mixtures (hits give high values) is 0.88% (inactive).
Take `COc1ccc(NC(=O)CCNC(=O)Cn2ccc3ccccc3c2=O)c(OC)c1`: the mean inhibition % of two 10-compound mixtures (hits give high values) is 13.2% (inactive).
The result for `CC(C)(C)NC(=O)C(c1ccco1)N(Cc1ccc2c(c1)OCO2)C(=O)Cn1nnc2ccccc21` (configuration not stated) reads 22% (active).
The result for `CCOC(=O)c1[nH]c2ccc(C)cc2c1N=C(C)N(C)C` reads -3.15% (inactive); that for `COc1cc(C(O)c2nc3ccccc3n2C)cc(OC)c1OC` (configuration not stated), -4.52% (inactive); that for `Cc1ncc(CC(=O)n2cc(C(=O)c3cc(Cl)ccc3O)cn2)s1`, 8.66% (inactive).
The value for `Cc1nnc(C)n1/N=C/c1ccc(C(C)C)cc1` was 5.96% (inactive).
Turning to `CCC/C(O)=C1\C(=O)CC(C)(C)CC1=Nc1ccccc1OC`, the mean inhibition % of two 10-compound mixtures (hits give high values) is 9.67% (inactive).
`O=C(O)C1CC(=O)N(Cc2cccnc2)C1` (configuration not stated): the mean inhibition % of two 10-compound mixtures (hits give high values) was 5.36% (inactive).
The value for `Cc1cccc(N2CCN(S(=O)(=O)c3ccc4c(c3)c(=O)n(C)c(=O)n4C)CC2C)c1` (configuration not stated) was 12.1% (inactive).
The result for `O=C(NCCCN1CCOCC1)c1cc(-c2ccc(Cl)cc2)on1` reads 4.71% (inactive).
For the compound `CCCC1C(c2ccccc2)C(C#N)(C#N)C2(C#N)CC1(N)NC2=O` (configuration not stated), the mean inhibition % of two 10-compound mixtures (hits give high values) is 13.4% (inactive).
The value for `O=C(C(Cc1ccccc1)n1cccc1)N1CCN(C2CCCCC2)CC1` (configuration not stated) was 11.2% (inactive); that for `Cc1nc(C)c(C(=O)Nc2ccc(C)c(F)c2)o1` was 4.8% (inactive).
The result for `CCN(Cc1ccncc1)C(=O)c1cccc(S(=O)(=O)N2CCOCC2)c1` reads 2.16% (inactive).
The value for `Cc1c(NC(=O)Nc2ccccc2Cl)sc(=S)n1C` was -6.43% (inactive); that for `CCN(CC)C(=O)CSc1nnc(-c2cnccn2)n1-c1ccc(C)cc1` was 14.1% (inactive); that for `O=C(O)COc1nsnc1N1CCOCC1` was -1.36% (inactive).
`CC(C)n1c(NCc2c[nH]c3ccccc23)nc2ccccc21`: the mean inhibition % of two 10-compound mixtures (hits give high values) is -7.58% (inactive).
With `COC(=O)c1ccc(Oc2nc(NC(C)C)nc(SC)n2)cc1`, the mean inhibition % of two 10-compound mixtures (hits give high values) was -1.35% (inactive).
For `O=C1CC(c2ccccc2)CC(O)=C1C=NCCN1CCOCC1` (configuration not stated), the mean inhibition % of two 10-compound mixtures (hits give high values) is 17.3% (inactive).
The value for `CSc1cccc(NC(=O)C2CCCN2S(=O)(=O)c2ccc3c(c2)CCC(=O)N3)c1` (configuration not stated) was -3.33% (inactive); that for `CCNC(=O)N1CCNC(=O)C1CC(=O)Nc1ccc(C(=O)OCC)cc1` (configuration not stated) was -35.7% (inactive).
As for `Cc1ccc(C)c(N2CCN(C(=O)CCc3nc4ccccc4[nH]3)CC2)c1`, the mean inhibition % of two 10-compound mixtures (hits give high values) was 1.21% (inactive).
As to `COc1ccccc1-c1cc(C(=O)NCCCn2ccnc2)no1`, the mean inhibition % of two 10-compound mixtures (hits give high values) was 9.65% (inactive).
The value for `CCCC(C(=O)N1CCOCC1)N1C(=O)C2C3C=CC(C3)C2C1=O` (configuration not stated) was -8.34% (inactive).
The result for `COc1ccc(N2C(=O)CN=C2Nc2cccc(C)c2C)cc1OC` reads 13.9% (inactive); that for `Cc1nc2ccccc2c2oc(C(=O)NCC3CCCO3)cc12` (configuration not stated), -97.9% (inactive); that for `CC1OC2C(OC1C)N(S(C)(=O)=O)CCN2S(C)(=O)=O` (configuration not stated), 6.29% (inactive).
On to `Cn1nc(-c2ccc(Cl)cc2)c2cc(C(=O)NCc3ccco3)sc21`, for which the mean inhibition % of two 10-compound mixtures (hits give high values) was 10.9% (inactive).
The result for `COCCCNC(=O)COc1cc(C)c(Cl)c(C)c1` reads -0.425% (inactive).
On to `CC(C)COC(=O)c1ccc(NC(=O)C2C3C=CC(C3)C2C(=O)O)cc1` (configuration not stated), for which the mean inhibition % of two 10-compound mixtures (hits give high values) is -22.9% (inactive).
The result for `O=C1c2ccccc2C(O)N1Cc1ccccc1` (configuration not stated) reads -43.8% (inactive).
As to `CCNc1nc(SCCOc2ccccc2)nc(N(C)C)n1`, the mean inhibition % of two 10-compound mixtures (hits give high values) was 3.09% (inactive).
The result for `COC(=O)Cn1c(=NC(=O)CSCC(=O)Nc2cc(C)on2)sc2ccccc21` reads 5.49% (inactive); that for `COc1ccc(S(=O)(=O)Nc2c(C)n(C)n(-c3ccccc3)c2=O)cc1`, -40.7% (inactive); that for `Cc1cc(C)c(C#N)c(SCc2ccccc2C(=O)O)n1`, -0.765% (inactive).
The value for `COc1cccc(C(=O)Nc2c3c(nn2-c2cccc(C)c2C)CS(=O)(=O)C3)c1OC` was -0.81% (inactive); that for `CCOc1ccc(S(=O)(=O)N(CC(=O)O)c2ccccc2)cc1` was -11.4% (inactive).
The value for `Cc1ccccc1-c1ccc(Nc2ccc(C(=O)N3CCOCC3)cc2)nn1` was 16% (inactive); that for `CC(=O)Oc1cccc(N2C(=O)CC(Nc3ccc(N4CCOCC4)cc3)C2=O)c1` (configuration not stated) was 6.64% (inactive); that for `C#CCN1C(=O)C(O)(CC(=O)c2cc(OC)ccc2OC)c2ccccc21` (configuration not stated) was 11.6% (inactive).
For the compound `CCOC(=O)n1c(SCC(=O)N(CC)CC)nc2ccccc21`, the mean inhibition % of two 10-compound mixtures (hits give high values) was 12.2% (inactive).
Take `Cc1ccccc1C(=O)NCCN=C1NS(=O)(=O)c2ccccc21`: the mean inhibition % of two 10-compound mixtures (hits give high values) was -24.8% (inactive).
The value for `O=S(=O)(/C=C/c1ccccc1)NCCc1ccccn1` was -2.77% (inactive).
The value for `CC1(C)CC(=O)C(C=NCCC2=CCCCC2)=C(O)C1` was -0.72% (inactive); that for `CC(C)(C)C(=O)CCN1C(=O)C2(OCCO2)c2ccccc21` was 10.6% (inactive).
On to `Cn1c(SCC(=O)Nc2cccc(NC(=O)c3cccs3)c2)nnc1-c1ccncc1`, for which the mean inhibition % of two 10-compound mixtures (hits give high values) is -18.6% (inactive).
The result for `O=C1NC2(CCCCC2)N=C1c1ccccc1` reads 2.35% (inactive).
`C=CCn1c(SCn2nnc3ccccc3c2=O)nnc1-c1ccc(Cl)cc1`: the mean inhibition % of two 10-compound mixtures (hits give high values) is 9.21% (inactive).
The value for `OC(COc1cccc2ccccc12)CN1CCN(c2ccccn2)CC1` (configuration not stated) was -2.25% (inactive).
Consider `CCN(c1ccccc1)S(=O)(=O)c1cccc(C(=O)O)c1`, for which the mean inhibition % of two 10-compound mixtures (hits give high values) was -13.8% (inactive).
The result for `O=S(=O)(NCc1ccccn1)c1ccc(Br)s1` reads -20.3% (inactive).
As for `CCOc1ccc2nc(SC(CC)C(=O)Nc3cc(C)on3)sc2c1` (configuration not stated), the mean inhibition % of two 10-compound mixtures (hits give high values) is 2.46% (inactive).
The result for `Cc1ccc(C(=O)N(CN2CCCC2=O)c2ccc(F)cc2)cc1` reads 5.52% (inactive); that for `Cc1ccc(C2CC(=O)NC(SCC(=O)OCc3ccccc3)=C2C#N)o1` (configuration not stated), -61.3% (inactive); that for `CCCc1cc(=O)[nH]c(SCc2ccc(C#N)cc2)n1`, -9.73% (inactive).
Take `COC(=O)c1cccc(NC(=O)CN2CCC(NC(=O)c3cc(OC)c(OC)c(OC)c3)CC2)c1`: the mean inhibition % of two 10-compound mixtures (hits give high values) was -69.7% (inactive).
The result for `CC(=O)N1CCN(C(=O)c2cccc(S(=O)(=O)Nc3ccc(C)cc3)c2)CC1` reads 66.7% (active).
The value for `CCCCSc1nnc(-c2ccc(NC(=O)CC)cc2)n1C` was 10.2% (inactive).
The result for `CCCCc1cc(=O)oc2cc(C)cc(OCc3nn[nH]n3)c12` reads -6.89% (inactive); that for `CCOC(=O)C(CCOc1cccc(CC)c1)C(=O)OCC`, -10.1% (inactive).
For `COc1ccc(-c2cc3ccc(OCc4nn[nH]n4)cc3oc2=O)cc1`, the mean inhibition % of two 10-compound mixtures (hits give high values) is -281% (inactive).
The value for `COc1cc2c(cc1OC)C(c1ccncc1)CC(=O)N2` (configuration not stated) was -11.7% (inactive).
The result for `Cc1ccnc(N2C(=O)c3ccccc3C2Nc2ccc3c(c2)OCCO3)c1` (configuration not stated) reads -33.6% (inactive); that for `COC(=O)c1ccc(S(=O)(=O)c2ccc(C(=O)OC)s2)s1`, -14% (inactive); that for `C=CCn1c(SCC(=O)NC23CC4CC(CC(C4)C2)C3)nc(O)cc1=O`, -25.2% (inactive).
The result for `CC(=O)N1CCN(c2cccc(C)c2C)CC1` reads 6.81% (inactive).
With `O=C(Cn1cnc2c(cnn2-c2ccccc2)c1=O)NCc1ccccc1`, the mean inhibition % of two 10-compound mixtures (hits give high values) is 4.69% (inactive).
The result for `Cc1nn(-c2ccccc2)c2[nH]c(C(F)(F)F)cc(=O)c12` reads 1.25% (inactive).
`CCCn1c(=O)c2ccccc2n2c(SCC(=O)/C(C#N)=C(\C)N)nnc12`: the mean inhibition % of two 10-compound mixtures (hits give high values) is -0.9% (inactive).
The value for `Cn1c(=O)c2c(nc(SCC(=O)Nc3ccccc3N3CCCCC3)n2C)n(C)c1=O` was -17.6% (inactive); that for `CCOc1ccc(-c2nnn(CC(=O)N3CCN(c4ccc(F)cc4)CC3)n2)cc1OCC` was -19.4% (inactive).
As for `COc1ccc(-c2nnc(SCC(=O)NC3CCCCC3)o2)cc1OC`, the mean inhibition % of two 10-compound mixtures (hits give high values) is -3.36% (inactive).
The value for `CC(NC(=O)c1cc(-c2ccccc2)on1)c1ccccc1` (configuration not stated) was -25.3% (inactive).
The value for `COc1ccc(-n2c(SCC(=O)Nc3ccc4c(c3)OCO4)nnc2C(C)N2CCCCC2)cc1` (configuration not stated) was -12.3% (inactive).
The result for `CCOC(=O)CCc1c(C)c2ccc(OCc3nn[nH]n3)c(C)c2oc1=O` reads -25% (inactive); that for `CC1CCN(C(=O)Cn2cc(C(=O)c3ccco3)c3ccccc32)CC1`, -1.29% (inactive).
Regarding `CCCN(CCC)C(=O)C1c2ccccc2Oc2ccccc21`, the mean inhibition % of two 10-compound mixtures (hits give high values) is -0.445% (inactive).
The value for `O=C1CCCC(O)=C1C=NCCc1ccccc1` was 50.4% (active).
In the case of `COc1cccc(N2C(=O)CC(N3CCN(S(=O)(=O)c4ccccc4)CC3)C2=O)c1` (configuration not stated), the mean inhibition % of two 10-compound mixtures (hits give high values) was -26.5% (inactive).
The result for `Cn1c(SCC(=O)N2CCOCC2)nnc1-c1ccc(NC(=O)c2ccccc2F)cc1` reads 3.6% (inactive); that for `COc1ccc(CCNC(=O)CN2CCC(n3nnc4cc(F)ccc43)CC2)cc1OC`, 2.77% (inactive); that for `COc1ccc(C)cc1-n1nnnc1SCC(=O)c1cc(C)n(Cc2ccco2)c1C`, 11.7% (inactive).
The value for `Cc1ncn(C23CC4CC(CC(O)(C4)C2)C3)n1` was 0.845% (inactive); that for `Oc1ccc(Cl)cc1/C=N/c1nc2ccccc2[nH]1` was 5.15% (inactive).
Regarding `Cc1nc(C)c(C(=O)Nc2cccc(C)c2C)o1`, the mean inhibition % of two 10-compound mixtures (hits give high values) was 22% (active).
Take `CC(CN1CCCCC1)OC(=O)c1ccccc1Cl` (configuration not stated): the mean inhibition % of two 10-compound mixtures (hits give high values) is 2.23% (inactive).
As for `Cc1ccc(-c2nc(COC(=O)c3c(C)noc3C)cs2)cc1`, the mean inhibition % of two 10-compound mixtures (hits give high values) was 3.81% (inactive).
The result for `Clc1ccc(Cn2ncc3c(NCc4cccnc4)ncnc32)cc1` reads 3.33% (inactive); that for `CCOc1ccccc1C1CC(c2ccccc2)Nc2nc(N)nn21` (configuration not stated), -0.62% (inactive); that for `O=C(O)c1cc(S(=O)(=O)N2CCCCCC2)c(Cl)cc1Cl`, -41% (inactive).
The value for `COc1cccc(-c2nnc(NC(=O)c3ccc(S(=O)(=O)N(CC(C)C)CC(C)C)cc3)o2)c1` was 14% (inactive); that for `Cc1cc(N2C(=O)C(=O)/C(=C(/O)c3ccc(Cl)cc3)C2c2cccc(Br)c2)no1` (configuration not stated) was 11.8% (inactive).
The result for `COc1ccc(C(=O)Nc2c(N)nc(SCC(=O)N3CCC(C)CC3)[nH]c2=O)cc1OC` reads -31.6% (inactive).
